Experimental data taken from PubChem BioAssay AID977607 (Broad Institute, 2014).
The campaign covered roughly 1,500 compounds. About 460 (31%) were called active. Inconclusive results (about 1%) are left out.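 How the source made its calls: active means curve reaches 40% activation over neutral controls at an AC40 no higher than the top valid tested concentration; inconclusive means no clear call, values can overlap the other calls; inactive means signal moving opposite to the expected increase, and the rest.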 Only a sample is shown. Potency and affinity values are given separately.

experiment: activators of glucose-dependent insulin secretion, dose response, cell-based, INS-1E, Gaussia luciferase, luminescence, cherry-pick, set 2 (AID 977607); settings: INS-1E GLuc insulin secretion reporter, 2-3 h, active compounds read high; at 35 µM, 100% = signal doubled over neutral wells unless noted;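 further: 0% = median of the plate neutral control wells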

Max activation, inactive:
COc1ccccc1C(OC(=O)c1cccs1)C(=O)NCC1CCCO1 (stereo not drawn) -15.4% [at 0.015 µM, 100% = signal doubled over neutral wells]
Cc1cccc(C2N=C(N)Nc3nc4ccccc4n32)c1 (stereo not drawn) -24% [at 0.005 µM, 100% = signal doubled over neutral wells]
O=C(Cc1c[nH]c2ccccc12)N[C@@H](Cc1c[nH]c2ccccc12)C(=O)O 39.3% [at 0.135 µM, 100% = signal doubled over neutral wells]
C=CCn1c(O)c(N=NC(=O)CNC(=O)c2ccco2)c2ccccc21 10.5%
O=C1NC(c2ccccc2)c2c(-c3ccccc3)n[nH]c21 (stereo not drawn) -9.3% [at 0.005 µM, 100% = signal doubled over neutral wells]
O=c1[nH]nc(-c2cccs2)c2ccccc12 31.3%
CCCc1cc(=O)n2[nH]c(C)c(-c3ccc(Cl)cc3)c2n1 24.5% [at 0.0016 µM, 100% = signal doubled over neutral wells]
O=C(Nc1ccccc1)Nc1nnc(-c2cccs2)s1 -23.9% [at 11 µM, 100% = signal doubled over neutral wells]
CCc1nnc(NC(=O)C(c2ccccc2)c2ccccc2)s1 -21.5%
O=S(=O)(Nc1ncnc2sc3c(c12)CCC3)c1cc(F)ccc1F 30.2% [at 0.135 µM, 100% = signal doubled over neutral wells]
NC(=O)c1ccc2nc(-c3ccccc3)c(-c3ccccc3)nc2c1 28.4%
O=C(O)CCCNC(=O)c1nn(Cc2ccccc2)c(=O)c2ccccc12 -18.7% [at 0.0016 µM, 100% = signal doubled over neutral wells]
CCOC(=O)Cn1c(=O)n(Cc2ccccc2)c(=O)c2cccnc21 -12.9% [at 0.0016 µM, 100% = signal doubled over neutral wells]
c1ccc(Oc2ccccc2-c2cc(NCCc3cccnc3)n3nccc3n2)cc1 -10.9% [at 0.046 µM, 100% = signal doubled over neutral wells]
O=C(Nc1nnc(-c2ccc(Cl)cc2)o1)NC1CCCCC1 -20.9%
O=C(CCCC(=O)c1ccccc1)NCc1ccccc1 35.8% [at 3.8 µM, 100% = signal doubled over neutral wells]
NCCCNC(=S)NCCCN(Cc1ccc(Cl)cc1)c1ccc(Br)cn1 -16.7% [at 0.005 µM, 100% = signal doubled over neutral wells]
Cc1cccc(-c2cc3nc4c(c(N5CCCC(O)C5)n3n2)CCC4)c1 (stereo not drawn) 36.7% [at 11 µM, 100% = signal doubled over neutral wells]
Fc1ccc(-c2csc3nnc(SCc4cccnc4)n23)cc1 18.4%
Cn1c(=O)c2[nH]c(SCc3ccccn3)nc2n(C)c1=S -21.4% [at 11 µM, 100% = signal doubled over neutral wells]
COc1ccc(C2=NOC(C(=O)NCc3ccccn3)C2)cc1OC (stereo not drawn) 31.6%
O=S1(=O)c2ccccc2OC(COCc2ccccc2)CN1C1CC1 (stereo not drawn) -28.4%
CCN(CC)C(=O)c1ccccc1NS(=O)(=O)c1ccc(C)cc1 -13.4% [at 0.0016 µM, 100% = signal doubled over neutral wells]
Cn1c(N)c(C(c2ccccc2)c2c(N)n(C)c(=O)n(C)c2=O)c(=O)n(C)c1=O 17.9% [at 0.005 µM, 100% = signal doubled over neutral wells]
CC(C)c1ccc(NC2CCCN(C(=O)c3cccnc3)C2)cc1 (stereo not drawn) -13.8% [at 0.42 µM, 100% = signal doubled over neutral wells]
CCCc1nc(N)sc1C(=O)OCC -11.4% [at 1.2 µM, 100% = signal doubled over neutral wells]
CCOC(=O)c1nc(-c2ccccc2)oc1N(C)C -16.2% [at 1.2 µM, 100% = signal doubled over neutral wells]
Nc1nc(SCc2nc3scc(-c4ccccc4)c3c(=O)[nH]2)n[nH]1 50.6%
Cc1cc(C)n2ncc(-c3cccc(Br)c3)c2n1 -17% [at 0.0016 µM, 100% = signal doubled over neutral wells]
CC1CCc2nc(N)c(C#N)c(-c3ccncc3)c2C1 (stereo not drawn) 21.5%
Cc1nc(N)c(C#N)c(-c2cccnc2)c1-c1ccccc1 45.7% [at 11 µM, 100% = signal doubled over neutral wells]
Cc1ccc(C(=O)n2nc(-c3cccnc3)nc2N)cc1 23.7%
N#Cc1c(-c2ccco2)cc(C2CC2)nc1N 25.6%
O=c1cc(-c2cccc(Br)c2)nc(-c2ccccc2F)o1 -17.1% [at 11 µM, 100% = signal doubled over neutral wells]
Cc1cccc(C)c1OCCCn1ccnc1 41% [at 0.046 µM, 100% = signal doubled over neutral wells]
O=C(CC1SC2=NCCN2C1=O)Nc1ccc(Br)cc1 (stereo not drawn) -22.5% [at 0.42 µM, 100% = signal doubled over neutral wells]
Cc1ccc(NC(=O)CN(C(=O)N2CCN(C)CC2)S(=O)(=O)c2ccc(C)cc2)cc1 -21.9% [at 1.2 µM, 100% = signal doubled over neutral wells]
Cc1cc(S(=O)(=O)Nc2nc(CN3CCOCC3)nc3sc4c(c23)CCC4)ccc1F -12.9% [at 0.135 µM, 100% = signal doubled over neutral wells]
